Experimental data taken from ChEMBL document CHEMBL1157539, “Thousands of chemical starting points for antimalarial lead identification” (Nature, 2010).
“And” between values parts separate entries of the source, which are not always exact repeats. Equal values may be shown once.

What follows are compounds tested on Plasmodium falciparum (assay: GSK_TCMDC: Inhibition of Plasmodium falciparum 3D7 in whole red blood cells, using parasite LDH activity as an index of growth. Test compounds present at 2uM).
Type: functional
`COC(=O)c1ccc(-c2ccc(C(=O)NCC3CCN(c4nc(N)c5cc(OC)c(OC)cc5n4)CC3)cc2)cc1` was tested, and the Inhibition was 98%. In the case of `Br.CCCOc1ccc(OCCCON2C(=N)N=C(N)NC2(C)C)cc1`, the Inhibition is reported as 96%. For `Cc1cc(NC(=O)Nc2ccc(Cl)cc2F)c2ccccc2n1`, the Inhibition was 100%. With `CCOc1ccc2[nH]c(C)cc(=NN=Cc3ccccc3F)c2c1` the Inhibition was 100%. `CCCCOC(=O)c1ccc(NC(=O)Nc2ccc(Cn3ncc(N4CCCNCC4)c(Cl)c3=O)cc2)cc1.O=C(O)C(F)(F)F` showed an Inhibition of 92%. `O=C(Cn1c(CCc2cccc(F)c2F)nc(=O)c2ccccc21)N(Cc1ccc(-c2ccc(C(F)(F)F)cc2)cc1)C1CCN(C2CCOCC2)CC1.O=C(O)C(O)C(O)C(=O)O` showed an Inhibition of 100%. In the case of `O=C(NCC(CCN1CCC(c2c[nH]c3ccccc23)CC1)c1ccccc1)Nc1ccc(Cl)c(Cl)c1` (stereo not given), the Inhibition is reported as 100%. For `O=C(Nc1cccc(F)c1)N(Cc1ccc(-c2cccc(CN3CCNCC3)c2)cc1)C1CCN(Cc2ccccc2)CC1.O=C(O)C(F)(F)F`, the Inhibition was 97%. `CN(CCS(C)(=O)=O)Cc1ccc(-c2ccc3ncnc(Nc4ccc(OCc5cccc(F)c5)c(Cl)c4)c3c2)o1.Cc1ccc(S(=O)(=O)O)cc1` was tested, and the Inhibition was 100%. `C=C[C@H]1CN(CCCCCCC)CC[C@H]1CCN(C)c1ccnc2ccc(OC)cc12.O=C(O)C(=O)O` gave an Inhibition of 97%. Compound `Cc1cc2ncn(-c3nccc(NCc4ccc(F)c(C)c4)n3)c2cc1C.O=C(O)C(F)(F)F` has an Inhibition of 90%. `Clc1ccccc1/C=C/c1cncnc1Nc1ccc2[nH]c(Cc3ccccc3)nc2c1` showed an Inhibition of 96%. For `Cc1cc(NCC2CCN(CC3CCCCC3)C2)nc(Nc2ccc(Br)cc2)n1` (stereo not given), the Inhibition was 100%. `O=C(O)C(F)(F)F.O=S(=O)(NCCN1CCCC1)c1ccc(-c2ccc(CNC3Cc4ccccc4C3)cc2)cc1` gave an Inhibition of 99%. `Cc1cc(O)c(C(C)C)cc1C1(c2cc(C(C)C)c(O)cc2C)OC(=O)c2ccccc21` was tested, and the Inhibition was 95%. For `N#CC1(c2ccccc2)CCN(c2nc(NCCCN3CCCC3=O)nc(N3CCCC4CCCCC43)n2)CC1` (stereo not given), the Inhibition was 95%. `Cc1cc(Nc2ccc(C)c(Cl)c2)n2ncnc2n1` was tested, and the Inhibition was 98%. `CC[C@H](C)CNC(=O)c1cncc(-c2cccc(CN(C)C3CCN(C)CC3)c2)c1.O=C(O)C(F)(F)F` showed an Inhibition of 100%. With `CC(C)(C)C1=CC(=NNC(=O)c2ccncc2)C=C(C(C)(C)C)C1=O` the Inhibition was 99%. For `Cn1c(=O)c2cc(C(=O)NCCCN3CCCCCC3)sc2c2ccccc21`, the Inhibition was 99%. Work on `Clc1ccc(CNc2nc(NCCc3c[nH]cn3)nc(N3CCCC4CCCCC43)n2)cc1` (stereo not given) yielded an Inhibition of 100%. In the case of `CNc1ccc(CNCc2cccc(-c3ccc(-c4nc5ccccc5[nH]4)cc3)c2)cc1.O=C(O)C(F)(F)F`, the Inhibition is reported as 100%. `CCc1n[nH]c(C(=O)NC2CCN(CC3(c4ccc(OC)cc4)CCCCC3)CC2)c1C` was tested, and the Inhibition was 90%. Compound `COc1cc(Cl)c(C)cc1-n1cc(C(=O)c2cc(Br)ccc2O)cc(C#N)c1=O` has an Inhibition of 95%. `COc1ccc(CCNCCCCCCNCCc2ccc(Cl)c3ccccc23)cc1OC.Cl` was tested, and the Inhibition was 100%. `CCOc1cc(CNCCCCCCNCc2cc(OCC)c(OCC)c3ccccc23)c2ccccc2c1OCC.CS(=O)(=O)O` gave an Inhibition of 100%. `COc1ccc(NC(=O)c2ccc(Br)c(C)c2)cc1N1CCN(Cc2ccccc2)CC1.O=C(O)C(=O)O` gave an Inhibition of 95%. For `CCc1nc(N)nc(N)c1-c1ccc(Cl)cc1` [PYRIMETHAMINE], the Inhibition was 94% and 93%. `CN(CCCN(C)c1cc(NC(=O)c2cccc(F)c2)ccn1)Cc1cccc(O)c1.O=C(O)C(F)(F)F` showed an Inhibition of 92%. `CC1CC1C(=O)NC1CCN(CC2(c3ccccc3)CCCCC2)CC1` (stereo not given) was tested, and the Inhibition was 97%. `c1ccc(-c2cc(NCc3cccc4ccccc34)c3[nH]ncc3n2)cc1` showed an Inhibition of 93%. In the case of `CCn1c(Sc2ccc([N+](=O)[O-])c(C#N)c2)nnc1-c1cccc(Cl)c1`, the Inhibition is reported as 89%. `O=C(O)C(F)(F)F.OCCN1CCN(Cc2ccc(-c3cccc(-c4nc5cc(C(F)(F)F)ccc5[nH]4)c3)cc2)CC1` gave an Inhibition of 99%. With `O=C(O)C(F)(F)F.O=S(=O)(NCCN1CCCC1)c1cccc(-c2ccc(CNCc3ccccc3)cc2)c1` the Inhibition was 95%. With `O=c1nc(NCCCCCN2CCC(c3c[nH]c4ccccc34)CC2)[nH]cc1Cc1ccc(Cl)c(Cl)c1` the Inhibition was 94%. Work on `COc1ccccc1CNC(=O)CCn1c(=O)[nH]c2ccsc2c1=O` yielded an Inhibition of 85%. `Cc1[nH]c2ccccc2c1C(=O)CSc1nn(-c2ccccc2)c(=S)s1` gave an Inhibition of 100%. `Br.CC1(C)NC(N)=NC(=N)N1OCc1cccs1` showed an Inhibition of 93%. In the case of `Cc1c(CNCCCNc2nc3cscc3[nH]2)sc(C(F)F)c1Br.Cl`, the Inhibition is reported as 99%. Work on `FC(F)c1nc2ccccc2n1-c1nc(N2CCOCC2)nc(N2CCOCC2)n1` [ZSTK-474] yielded an Inhibition of 99%.
